According to PubChem BioAssay:

Biological target: Fibroblast growth factor 2 (Homo sapiens) (UniProt P09038)
Experiment: FGF2 binders on small-molecule microarrays, primary screen, biochemical, small-molecule microarray, 635/667 nm fluorescence (AID 1133)
Details: small-molecule microarray binding, FGF2, fluorescence 635/667; higher = more signal

Chain of Fibroblast growth factor 2 (Homo sapiens) (P09038 whole entry, looked up): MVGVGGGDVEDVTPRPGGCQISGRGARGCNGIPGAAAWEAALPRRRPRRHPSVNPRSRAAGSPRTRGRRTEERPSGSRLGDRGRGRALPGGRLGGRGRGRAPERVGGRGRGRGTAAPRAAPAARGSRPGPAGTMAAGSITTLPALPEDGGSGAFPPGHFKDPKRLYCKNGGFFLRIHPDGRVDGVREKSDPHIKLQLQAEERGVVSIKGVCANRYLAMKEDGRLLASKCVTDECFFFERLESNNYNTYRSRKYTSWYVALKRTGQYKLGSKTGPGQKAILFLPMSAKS

Row | Compound | composite z-score
1 | COC(=O)C1=CC(CCCO)=CC(c2ccc(CN3CCCC3)cc2)N(Cc2cccc(OC(F)(F)F)c2)C=C1C(=O)OC (stereo unspecified) | -0.292
2 | NC(=O)NCC#Cc1ccc2c(c1)[C@]1(C(=O)N2)[C@H](c2ccccc2OCCO)N2[C@H](c3ccccc3)[C@H](c3ccccc3)OC(=O)[C@H]2[C@@H]1C(=O)O | 0.387
3 | COC(=O)[C@@H]1N=C(c2ccc(OCCCO)cc2)O[C@@H]1c1ccccc1 | -0.837
4 | C=CCC(OC(C)=O)[C@@H]1[C@@H](N(Cc2cccc3ccccc23)C(=O)Cc2ccc(OC)cc2)c2cc(OCCCO)ccc2N1C(=O)c1ccc(-c2ccccc2)cc1 (stereo partly specified) | 0.394
5 | CC(C)[Si]1(C(C)C)OCc2cc(-c3ccc(-c4ccc(Cl)c(Cl)c4)o3)nc(-c3ccccc3)c21 | -0.94

System: not listed separately
Experiment: mitochondrial membrane potential change in A549 cells, profiling panel, cell-based, JC-1 fluorescence, basal, 24 h, 100 nL (AID 1138);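 also: A549 lung adenocarcinoma cells under basal conditions with no added stimulus; test concentration not given here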
Details: higher = more signal

Row | Compound | z-score
6 | C=CC[C@H](OC(=O)Nc1ccc(SC)cc1)c1ccc(O)c2ccccc12 | -1.72
7 | O=C1O[C@@H](c2ccccc2)[C@@H](c2ccccc2)N2[C@@H](c3ccc(OCCO)cc3)[C@]3(C(=O)Nc4ccc(C#CC5=CCCCC5)cc43)[C@@H](C(=O)NC[C@H](O)c3ccccc3)[C@H]12 | -1.48
8 | O=C1O[C@H](c2ccccc2)[C@H](c2ccccc2)N2[C@H]1[C@@H](C(=O)O)[C@]1(C(=O)Nc3ccc(C#CCCO)cc31)[C@H]2c1ccccc1OCCO | -0.689
9 | CC(C)c1ccc(NN2C(C(O)c3ccc(C#N)cc3)C=CC3C(=O)N(c4ccccc4)C(=O)C32)cc1 (stereo unspecified) | -0.131
10 | C[N+](C)(C)CCCC[C@@H]1NC(=O)[C@@H]2C[C@H](C(=O)NCCCCCCN)[C@H](c3cccc(OCCO)c3)N2C1=O | 0.197
11 | CC(C)[Si]1(C(C)C)OCc2cc(C3CC3)nc(-c3ccc(Oc4ccccc4)cc3)c21 | 0.546
12 | COCCOC(=O)N1C(=O)[C@@]2(c3cc(C#CC4(O)CCCCCC4)ccc31)[C@H](c1ccc(O)cc1)N1[C@H](c3ccccc3)[C@H](c3ccccc3)OC(=O)[C@H]1[C@@H]2C(=O)N1CCN(c2ncccn2)CC1 | -0.976
13 | COC(=O)c1c(CC[C@@H](CO)NC(=O)N[C@@H](C)Cn2cc(-c3ccccn3)nn2)oc(C(C)=O)c1C(=O)OC | -0.467
14 | CCOC(=O)[C@@H]1CCCCN1C(=O)C(=O)OC | -0.309
15 | CN(C)c1ccc(C(O)C2C=CC3C(=O)NC(=O)C3N2Nc2ccccn2)cc1 (stereo unspecified) | 0.229
16 | CC#CCO[Si](C#Cc1ccccc1)(C(C)C)C(C)C | -1.01
17 | CC(=O)N1CC2(CC2)CC1c1ccccc1 (stereo unspecified) | 0.033
18 | COCCOC(=O)N1C(=O)[C@@]2(c3cc(C#CCC(C(=O)OC)C(=O)OC)ccc31)[C@H](c1ccc(OCCO)cc1)N1[C@H](c3ccccc3)[C@H](c3ccccc3)OC(=O)[C@H]1[C@@H]2C(=O)N1CCc2cc(OC)c(OC)cc2C1 | -0.942
19 | C=CCC(OC(C)=O)[C@@H]1[C@@H](N(Cc2cccc3ccccc23)C(=O)Cc2ccc(F)cc2)c2cc(OCCCO)ccc2N1C(=O)c1ccc2ccccc2c1 (stereo partly specified) | 1.03
20 | CN1C2C=C(CCCO)C(C3C(=O)N(C(N)=O)C(=O)C32)C1C1CC1 (stereo unspecified) | 0.771
21 | CCCN1C(=O)[C@]2(Cc3ccccc31)N=C(c1ccc(OCCCO)cc1)O[C@@H]2c1ccccc1 | -0.23
22 | NCCCCCNC(=O)[C@@H]1C[C@@H]2C(=O)N[C@@H](CCCCN)C(=O)N2[C@@H]1c1ccc(O)cc1 | -0.862
23 | Cc1ccc(C(C)CC(O)C2C=CC3C(=O)N(c4ccccc4)C(=O)C3N2Nc2ccccc2)o1 (stereo unspecified) | -0.592
24 | CCCNC(=O)[C@@H]1c2ccccc2C(=O)N(Cc2ccc(OC(F)(F)F)cc2)[C@H]1c1ccc(CO)cc1 | 1.93
25 | CC(C)C(CO)N1C(=O)[C@@H]2[C@H]3C(=O)OCC=C[C@H]3OC23C=CCN(c2ccc(Cl)cc2)C(=O)[C@@H]13 (stereo partly specified) | 1.05
26 | CC(C)c1ccc(NN2C(C(O)c3ccc(F)cc3)C=CC3C(=O)N(c4ccccc4)C(=O)C32)cc1 (stereo unspecified) | -0.559
27 | OCCCC1=CC(c2ccc(CN3CCCC3)cc2)N(Cc2cc3c(cc2Br)OCO3)CC1 (stereo unspecified) | 0.157
28 | COc1cc2c(cc1O)C(c1cccs1)N(Cc1cc3c(cc1Br)OCO3)CC2 (stereo unspecified) | -1.56
29 | CCCNC(=O)[C@@]1(Sc2ccc(C)cc2)CC(=O)N(C2Cc3ccccc3C2)[C@@H]1c1ccc(CO)cc1I | 1.87
30 | CC(C)=C1C(=O)C(c2ccccc2)=C2CN3C(=O)N(CCc4ccccc4)C(=O)[C@]3(Cc3ccc(C(F)(F)F)cc3)[C@H]21 | 1.57
31 | COc1cccc(C)c1NC(=O)O[C@H]1[C@H](OC(=O)Nc2ccccc2-c2ccccc2)[C@H](OC(=O)Nc2ccccc2-c2ccccc2)[C@@H](OC)O[C@@H]1CO | -0.41
